Source: the supplement of paper PMC8728848
Shown is part of a subset that was picked to be rich in the strongest signals.

Legend:
Assay in all cases: glycan array binding signal (z-score within array); higher = stronger binding
[1] = test system: Neu5Ac(a2-3)Gal(b1-4)GlcNAc(b1-6)[Neu5Ac(a2-3)Gal(b1-3)]GalNAc; conditions: glycan notation: IUPAC condensed, linker removed
Method in brief: (§1)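 Glycan array binding is given as a within-array Z-score, which can be read as non-binding when negative. The arrays, 3228 of them, came from the Consortium for Functional Glycomics database and were retained only where the protein sequence was available. Z-scores were averaged across arrays of the same protein sequence at different concentrations or buffers and across linkers.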

[2] = test system: Neu5Ac(a2-3)Gal(b1-4)GlcNAc6S; conditions: glycan notation: IUPAC condensed, linker removed
Method in brief: as §1

[3] = test system: Neu5Ac(a2-3)Gal6S(b1-4)GlcNAc; conditions: glycan notation: IUPAC condensed, linker removed
Method in brief: as §1

[4] = test system: Neu5Ac(a2-3)Gal(b1-4)GlcNAc(b1-3)Gal(b1-4)GlcNAc(b1-3)Gal(b1-4)GlcNAc; conditions: glycan notation: IUPAC condensed, linker removed
Method in brief: as §1

[5] = test system: Neu5Ac(a2-3)Gal(b1-4)GlcNAc(b1-3)Gal(b1-4)GlcNAc(b1-3)[Neu5Ac(a2-3)Gal(b1-4)GlcNAc(b1-3)Gal(b1-4)GlcNAc(b1-6)]GalNAc; conditions: glycan notation: IUPAC condensed, linker removed
Method in brief: as §1

[6] = test system: Neu5Ac(a2-3)Gal(b1-4)GlcNAc(b1-3)[Neu5Ac(a2-3)Gal(b1-4)GlcNAc(b1-6)]GalNAc; conditions: glycan notation: IUPAC condensed, linker removed
Method in brief: as §1

[7] = test system: Neu5Ac(a2-3)Gal(b1-4)Glc; conditions: glycan notation: IUPAC condensed, linker removed; mutation: R125K
Method in brief: as §1

[8] = test system: Neu5Ac(a2-3)Gal(b1-4)[Fuc(a1-3)]GlcNAc(b1-3)Gal(b1-4)GlcNAc; conditions: glycan notation: IUPAC condensed, linker removed; mutation: R125K
Method in brief: as §1

[9] = test system: Neu5Ac(a2-3)Gal(b1-4)[Fuc(a1-3)]GlcNAc(b1-3)Gal; conditions: glycan notation: IUPAC condensed, linker removed
Method in brief: as §1

[10] = test system: Neu5Ac(a2-3)Gal(b1-4)[Fuc(a1-3)]GlcNAc6S; conditions: glycan notation: IUPAC condensed, linker removed
Method in brief: as §1

[11] = test system: Neu5Ac(a2-3)Gal(b1-4)[Fuc(a1-3)]GlcNAc(b1-3)GalNAc; conditions: glycan notation: IUPAC condensed, linker removed
Method in brief: as §1

[12] = test system: Neu5Ac(a2-3)Gal(b1-4)[Fuc(a1-3)]GlcNAc(b1-6)[Gal(b1-3)]GalNAc; conditions: glycan notation: IUPAC condensed, linker removed
Method in brief: as §1

[13] = test system: Neu5Ac(a2-3)Gal(b1-4)[Fuc(a1-3)]GlcNAc(b1-3)Gal(b1-4)[Fuc(a1-3)]GlcNAc(b1-3)Gal(b1-4)[Fuc(a1-3)]GlcNAc; conditions: glycan notation: IUPAC condensed, linker removed
Method in brief: as §1

[14] = test system: Neu5Ac(a2-3)Gal(b1-4)GlcNAc(b1-3)Gal(b1-4)[Fuc(a1-3)]GlcNAc; conditions: glycan notation: IUPAC condensed, linker removed
Method in brief: as §1

[15] = test system: Neu5Ac(a2-3)Gal(b1-4)GlcNAc(b1-6)[Gal(b1-3)]GalNAc; conditions: glycan notation: IUPAC condensed, linker removed
Method in brief: as §1

[16] = test system: Neu5Ac(a2-3)Gal(b1-4)GlcNAc(b1-3)Gal(b1-4)GlcNAc; conditions: glycan notation: IUPAC condensed, linker removed
Method in brief: as §1

[17] = test system: Neu5Ac(a2-3)Gal(b1-4)GlcNAc; conditions: glycan notation: IUPAC condensed, linker removed
Method in brief: as §1

[18] = test system: Neu5Ac(a2-3)Gal(b1-4)[Fuc(a1-3)]GlcNAc; conditions: glycan notation: IUPAC condensed, linker removed
Method in brief: as §1

[19] = test system: Neu5Ac(a2-3)Gal(b1-4)GlcNAc(b1-3)Gal; conditions: glycan notation: IUPAC condensed, linker removed
Method in brief: as §1

[20] = test system: Neu5Ac(a2-3)Gal(b1-4)GlcNAc(b1-6)GalNAc; conditions: glycan notation: IUPAC condensed, linker removed
Method in brief: as §1

Chain of 6RG (Lolium perenne) (chain, as listed by the source): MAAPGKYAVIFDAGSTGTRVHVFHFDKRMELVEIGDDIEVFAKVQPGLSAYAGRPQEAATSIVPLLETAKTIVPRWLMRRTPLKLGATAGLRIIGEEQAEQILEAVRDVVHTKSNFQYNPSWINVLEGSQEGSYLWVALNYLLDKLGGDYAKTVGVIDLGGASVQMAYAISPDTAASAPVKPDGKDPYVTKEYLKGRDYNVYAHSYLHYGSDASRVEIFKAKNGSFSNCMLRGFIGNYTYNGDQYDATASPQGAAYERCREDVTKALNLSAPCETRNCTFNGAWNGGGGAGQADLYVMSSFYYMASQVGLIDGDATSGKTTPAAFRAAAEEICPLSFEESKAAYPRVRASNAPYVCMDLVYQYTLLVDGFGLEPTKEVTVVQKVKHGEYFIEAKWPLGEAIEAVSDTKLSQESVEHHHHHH
Chain of C3b (Homo sapiens), P01024 (P01024 23-667): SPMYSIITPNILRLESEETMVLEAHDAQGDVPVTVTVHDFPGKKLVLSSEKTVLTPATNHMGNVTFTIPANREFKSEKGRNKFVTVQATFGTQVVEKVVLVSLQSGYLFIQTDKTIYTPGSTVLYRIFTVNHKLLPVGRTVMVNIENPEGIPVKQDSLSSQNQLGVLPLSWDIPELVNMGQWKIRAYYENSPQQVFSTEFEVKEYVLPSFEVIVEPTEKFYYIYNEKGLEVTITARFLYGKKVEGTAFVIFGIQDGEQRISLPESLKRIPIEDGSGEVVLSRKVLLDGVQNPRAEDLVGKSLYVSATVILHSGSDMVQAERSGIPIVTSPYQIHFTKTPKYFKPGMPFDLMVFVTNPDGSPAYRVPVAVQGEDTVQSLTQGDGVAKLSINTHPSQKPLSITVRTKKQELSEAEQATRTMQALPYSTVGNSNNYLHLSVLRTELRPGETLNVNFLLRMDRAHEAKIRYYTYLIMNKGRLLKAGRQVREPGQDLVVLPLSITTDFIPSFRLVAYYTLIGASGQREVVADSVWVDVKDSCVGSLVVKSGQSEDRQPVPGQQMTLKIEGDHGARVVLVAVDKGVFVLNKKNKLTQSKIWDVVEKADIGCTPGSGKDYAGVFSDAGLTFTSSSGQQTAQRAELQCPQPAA
Chain of Neurocan (Homo sapiens), O14594 (O14594 other isoform, or with tags, fused parts or gaps): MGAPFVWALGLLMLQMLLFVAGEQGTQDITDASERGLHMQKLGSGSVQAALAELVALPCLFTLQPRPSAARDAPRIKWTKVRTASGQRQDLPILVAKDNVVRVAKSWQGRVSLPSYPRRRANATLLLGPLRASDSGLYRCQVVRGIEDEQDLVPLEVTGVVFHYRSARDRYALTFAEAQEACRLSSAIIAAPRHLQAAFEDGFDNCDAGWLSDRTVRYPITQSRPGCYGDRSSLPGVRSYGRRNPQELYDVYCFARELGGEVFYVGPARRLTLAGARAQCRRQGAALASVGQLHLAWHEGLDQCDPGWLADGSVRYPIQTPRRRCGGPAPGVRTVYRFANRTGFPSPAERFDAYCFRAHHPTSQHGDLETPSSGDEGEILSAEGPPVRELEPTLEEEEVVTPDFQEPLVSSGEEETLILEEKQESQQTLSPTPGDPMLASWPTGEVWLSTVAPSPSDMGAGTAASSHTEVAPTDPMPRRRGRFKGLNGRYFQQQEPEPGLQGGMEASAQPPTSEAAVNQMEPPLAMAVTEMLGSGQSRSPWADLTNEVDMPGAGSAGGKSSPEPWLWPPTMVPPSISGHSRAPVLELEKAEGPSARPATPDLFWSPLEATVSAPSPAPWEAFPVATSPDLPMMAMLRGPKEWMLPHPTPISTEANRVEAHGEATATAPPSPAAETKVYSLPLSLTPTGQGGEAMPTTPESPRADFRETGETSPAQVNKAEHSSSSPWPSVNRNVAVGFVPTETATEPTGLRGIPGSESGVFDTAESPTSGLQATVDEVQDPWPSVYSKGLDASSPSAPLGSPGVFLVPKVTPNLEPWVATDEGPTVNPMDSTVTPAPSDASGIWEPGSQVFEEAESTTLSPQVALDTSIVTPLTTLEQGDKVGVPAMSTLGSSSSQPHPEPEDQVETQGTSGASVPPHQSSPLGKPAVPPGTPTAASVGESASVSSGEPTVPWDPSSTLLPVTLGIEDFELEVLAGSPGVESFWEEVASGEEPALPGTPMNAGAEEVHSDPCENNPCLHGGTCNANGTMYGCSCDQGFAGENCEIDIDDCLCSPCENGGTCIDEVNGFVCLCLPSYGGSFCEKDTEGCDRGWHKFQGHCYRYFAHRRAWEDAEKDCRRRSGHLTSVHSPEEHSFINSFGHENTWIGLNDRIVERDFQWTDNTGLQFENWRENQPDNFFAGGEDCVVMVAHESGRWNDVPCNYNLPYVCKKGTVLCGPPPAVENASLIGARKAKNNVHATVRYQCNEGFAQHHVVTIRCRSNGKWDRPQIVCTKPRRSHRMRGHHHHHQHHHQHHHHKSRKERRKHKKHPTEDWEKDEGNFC
Chain of PILRa (Mus musculus), Q2YSF3 (Q2YSF3 entry or part of it): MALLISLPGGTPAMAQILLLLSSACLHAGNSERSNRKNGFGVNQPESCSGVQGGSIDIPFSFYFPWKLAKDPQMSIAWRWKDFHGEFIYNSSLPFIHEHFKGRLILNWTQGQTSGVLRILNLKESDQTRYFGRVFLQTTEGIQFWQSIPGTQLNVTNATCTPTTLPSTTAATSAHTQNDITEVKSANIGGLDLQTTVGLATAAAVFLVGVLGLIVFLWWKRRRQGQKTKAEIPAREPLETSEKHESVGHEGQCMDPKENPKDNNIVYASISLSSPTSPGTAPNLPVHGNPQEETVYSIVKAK
Chain of CHI3L1 (Homo sapiens), P36222 (P36222 whole entry): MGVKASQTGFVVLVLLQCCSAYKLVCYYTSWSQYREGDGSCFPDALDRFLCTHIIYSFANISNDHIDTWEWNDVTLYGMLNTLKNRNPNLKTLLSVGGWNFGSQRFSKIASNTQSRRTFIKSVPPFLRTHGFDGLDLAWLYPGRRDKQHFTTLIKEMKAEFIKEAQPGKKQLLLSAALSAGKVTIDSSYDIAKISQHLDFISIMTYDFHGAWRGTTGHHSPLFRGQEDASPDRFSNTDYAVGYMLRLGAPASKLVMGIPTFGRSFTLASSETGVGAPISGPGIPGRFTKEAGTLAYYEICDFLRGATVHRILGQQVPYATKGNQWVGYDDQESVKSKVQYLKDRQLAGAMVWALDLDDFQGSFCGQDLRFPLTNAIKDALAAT
Chain of Avaren (Actinomycete K97) (chain, as listed by the source): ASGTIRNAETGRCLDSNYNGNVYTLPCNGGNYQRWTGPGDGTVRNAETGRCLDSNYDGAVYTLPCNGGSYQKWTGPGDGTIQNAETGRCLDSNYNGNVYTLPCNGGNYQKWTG
Chain of 6RG (Lolium perenne), B9U140 (B9U140 entry or part of it): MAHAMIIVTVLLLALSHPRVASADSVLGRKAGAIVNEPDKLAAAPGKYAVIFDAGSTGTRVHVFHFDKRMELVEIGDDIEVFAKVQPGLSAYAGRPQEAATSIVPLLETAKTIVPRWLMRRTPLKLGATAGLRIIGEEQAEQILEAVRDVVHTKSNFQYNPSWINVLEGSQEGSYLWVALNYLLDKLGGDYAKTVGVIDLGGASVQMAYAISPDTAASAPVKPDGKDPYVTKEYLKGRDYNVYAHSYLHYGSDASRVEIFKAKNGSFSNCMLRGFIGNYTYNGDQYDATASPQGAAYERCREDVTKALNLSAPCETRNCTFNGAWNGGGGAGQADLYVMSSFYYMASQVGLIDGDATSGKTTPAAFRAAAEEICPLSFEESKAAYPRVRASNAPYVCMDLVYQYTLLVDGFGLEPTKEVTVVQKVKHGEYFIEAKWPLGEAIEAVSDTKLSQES
Chain of PILRb (Mus musculus), Q2YSF2 (Q2YSF2 entry or part of it): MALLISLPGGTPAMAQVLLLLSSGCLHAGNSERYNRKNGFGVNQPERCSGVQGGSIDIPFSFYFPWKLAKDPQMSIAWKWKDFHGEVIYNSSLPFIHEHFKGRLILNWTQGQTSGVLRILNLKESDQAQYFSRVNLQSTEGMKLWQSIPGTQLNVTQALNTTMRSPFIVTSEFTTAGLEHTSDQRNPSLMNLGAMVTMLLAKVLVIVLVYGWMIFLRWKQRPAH
Chain of wLAT-1A (Homo sapiens), Q01650 (Q01650 whole entry): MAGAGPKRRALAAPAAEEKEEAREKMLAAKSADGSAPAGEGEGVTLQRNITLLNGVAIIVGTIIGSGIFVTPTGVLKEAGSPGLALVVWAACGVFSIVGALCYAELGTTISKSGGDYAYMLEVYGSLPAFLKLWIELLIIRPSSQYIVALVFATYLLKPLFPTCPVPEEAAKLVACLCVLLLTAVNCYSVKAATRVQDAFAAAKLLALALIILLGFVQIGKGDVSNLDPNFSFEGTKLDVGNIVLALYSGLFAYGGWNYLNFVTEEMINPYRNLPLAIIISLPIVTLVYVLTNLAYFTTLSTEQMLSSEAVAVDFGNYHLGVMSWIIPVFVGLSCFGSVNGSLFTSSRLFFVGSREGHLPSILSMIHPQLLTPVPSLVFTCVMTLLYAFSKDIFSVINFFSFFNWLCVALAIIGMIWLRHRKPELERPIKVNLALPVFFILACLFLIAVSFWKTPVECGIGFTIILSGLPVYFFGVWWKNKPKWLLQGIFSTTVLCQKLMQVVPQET
Chain of CHT (Homo sapiens) (chain, as listed by the source): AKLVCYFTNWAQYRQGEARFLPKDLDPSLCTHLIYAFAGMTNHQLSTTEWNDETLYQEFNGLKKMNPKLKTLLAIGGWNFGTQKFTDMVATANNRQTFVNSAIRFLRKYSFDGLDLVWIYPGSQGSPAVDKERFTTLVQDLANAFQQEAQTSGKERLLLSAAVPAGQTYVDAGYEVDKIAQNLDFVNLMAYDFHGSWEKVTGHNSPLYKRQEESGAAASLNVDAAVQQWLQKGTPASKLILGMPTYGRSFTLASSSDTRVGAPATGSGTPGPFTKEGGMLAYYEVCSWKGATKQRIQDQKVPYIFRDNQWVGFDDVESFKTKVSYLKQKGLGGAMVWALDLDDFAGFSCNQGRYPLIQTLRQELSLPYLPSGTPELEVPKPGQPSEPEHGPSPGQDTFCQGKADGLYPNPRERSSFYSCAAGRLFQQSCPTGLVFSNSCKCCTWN
Chain of Aggrecan (Rattus norvegicus), NP_071526 (chain, as listed by the source): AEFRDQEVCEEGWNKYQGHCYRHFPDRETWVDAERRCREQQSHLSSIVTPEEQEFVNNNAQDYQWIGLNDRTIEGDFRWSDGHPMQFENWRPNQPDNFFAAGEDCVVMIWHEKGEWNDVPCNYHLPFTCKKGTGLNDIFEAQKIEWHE

Avaren (Actinomycete K97)
glycan array binding signal (z-score) [1]: -0.138 | glycan array binding signal (z-score) [2]: -0.116

6RG (Lolium perenne), B9U140
glycan array binding signal (z-score) [3]: 1.4

CHT (Homo sapiens)
glycan array binding signal (z-score) ([2]; mutation: D138V, E140I): -0.118

Siglec-8 (Homo sapiens), Q9NYZ4
glycan array binding signal (z-score) ([4]; mutation: R125K): -0.378 | glycan array binding signal (z-score) [5]: -0.138 | glycan array binding signal (z-score) [6]: -0.207 | glycan array binding signal (z-score) [7]: 6.29 | glycan array binding signal (z-score) [8]: -0.182 | glycan array binding signal (z-score) ([9]; mutation: R125K): 0.14 | glycan array binding signal (z-score) ([10]; mutation: R125K): -0.382 | glycan array binding signal (z-score) [3]: 16.9

Neurocan (Homo sapiens), O14594
glycan array binding signal (z-score) [11]: 4.45 | glycan array binding signal (z-score) [12]: 3.52 | glycan array binding signal (z-score) [3]: -1.3

PILRb (Mus musculus), Q2YSF2
glycan array binding signal (z-score) [10]: -0.229

Aggrecan (Rattus norvegicus), NP_071526
glycan array binding signal (z-score) [13]: -0.136

6RG (Lolium perenne)
glycan array binding signal (z-score) [14]: -0.244 | glycan array binding signal (z-score) [15]: -0.075 | glycan array binding signal (z-score) [10]: -0.352

CHI3L1 (Homo sapiens), P36222
glycan array binding signal (z-score) [11]: -0.075 | glycan array binding signal (z-score) [9]: -0.104

Regenerating Gene IV (Homo sapiens), Q9BYZ8
glycan array binding signal (z-score) [12]: 0.692

wLAT-1A (Homo sapiens), Q01650
glycan array binding signal (z-score) [3]: 0.097

PILRa (Mus musculus), Q2YSF3
glycan array binding signal (z-score) [16]: 1.21 | glycan array binding signal (z-score) [1]: -0.272

HARE (Homo sapiens), Q8WWQ8
glycan array binding signal (z-score) [17]: -0.41

C3b (Homo sapiens), P01024
glycan array binding signal (z-score) [4]: 0.362 | glycan array binding signal (z-score) [16]: -0.787 | glycan array binding signal (z-score) [18]: 0.03

MpAFP RI GFP (Marinomonas primoryensis)
glycan array binding signal (z-score) [19]: -0.665 | glycan array binding signal (z-score) [20]: -0.342 | glycan array binding signal (z-score) [12]: 0.494 | glycan array binding signal (z-score) [3]: -0.72
